# Compound activity (PubChem BioAssay)
# Most compounds without a hit are left out; they make up all but 21% or so of the library.
# Pf growth 48h: Primary qHTS for delayed death inhibitors of the malarial parasite plastid, 48 hour incubation; P. falciparum luciferase growth in erythrocytes, 48 h; Potency, µM (doses to about 28.7 µM), actives largely listed as inhibitors; 5.9% of 310,000 active
#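 Compounds are pin-transferred into medium, infected erythrocytes (2% hematocrit, 0.1% parasitemia final) are added, and plates sit one parasite generation at 37 C in 5% CO2. Detection reagent is then added and luminescence measured.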
# NS1 inh: qHTS Assay for Inhibitors of Influenza NS1 Protein Function; Potency, µM (top dose mostly 46.1 µM); 0.4% of 270,000 active; AID 2326, 2010; calls by dose curve; further: actives are rising curves; nearly all actives have a fitted effect of over 50% in size
#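 Recovery from NS1-induced slow growth read by OD600 in budding yeast switched to galactose assay medium (pH 6.0, -URA) at 1:100 dilution. Compound 23 nl per well; the matching strain lacking NS1 serves as control.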
# CHX counter: Cycloheximide Counterscreen for Small Molecule Inhibitors of Shiga Toxin. cell reporter, cycloheximide protein synthesis inhibition counterscreen. 12% of 300,000 active. max response, %; in the data active means max response mostly above about 13%, no sharp cut-off; inactive means mostly below about 14%; further: read at 38.3 µM for the half of the compounds with a filed dose
# Shiga inhibitor: A qHTS for Small Molecule Inhibitors of Shiga Toxin | 9.2% of 290,000 active | Vero cells, Shiga toxin protein synthesis inhibition reporter | inhibition, % at 38.7 µM | AID 2315, 2010; in the data active means inhibition mostly above about 28%, no sharp cut-off; inactive means mostly below about 43%
# Pf growth 96h: Primary qHTS for delayed death inhibitors of the malarial parasite plastid, 96 hour incubation; Potency, µM (series often up to 28.7 µM), hits mostly inhibitors; AID 504834, 2011; P. falciparum luciferase reporter growth, 96 h; 6.9% of 320,000 active
#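 Compounds incubated with erythrocytes infected by luciferase-expressing P. falciparum (2% hematocrit, 0.05% parasitemia final) for 96 hours, 37 C in 5% CO2. Growth inhibition scored as decreased luciferase luminescence.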
# Hits are given with their value; i = inactive; ? = inconclusive; nt = no result shown. Unless noted, the call rests on the fitted dose curve; in most records, active means well fitted inhibition curve with a large enough effect; inconclusive means small, poorly fitted or top-dose-only effect, or another doubt; inactive means no such curve, though single readings can be large or run the other way.
SMILES,Pf growth 48h,NS1 inh,CHX counter,Shiga inhibitor,Pf growth 96h
Brc1ccc(-c2cnco2)cc1,i,i,i,i,i
COc1cc(NC(=S)Nc2cccc(Cl)c2Cl)c(OC)cc1Cl,?,i,i,i,2.9µM
CCc1ccc(S(=O)(=O)NCCOc2cccc3cccnc23)cc1,?,i,i,i,?
CCOc1ccc(S(=O)(=O)Nc2ccc(C(=O)NCC3(N4CCCCC4)CCCCC3)cc2)cc1,3.3µM,nt,nt,nt,1.2µM
Cc1ccc(OCC(=O)Nc2ccc(S(=O)(=O)N(C)C3CCN(C)CC3)cc2)c(C)c1,11.7µM,i,i,i,?
c1ccc(Cn2cnc3ccccc32)cc1,i,i,i,i,8.3µM
Cc1nc2cc(-c3sccc3-n3cccc3)nn2c(C)c1C,i,i,34,60,i
O=C(O)c1ccc(NC(=S)NC2CCCCC2)cc1,i,i,i,i,?
COc1ccc(C(=O)Nc2nccs2)cc1OC,i,i,27.6,i,nt
Cc1ccc(S(=O)(=O)n2cc(C=O)c3ccccc32)cc1,i,i,i,i,i
O=[N+]([O-])c1ccc2[nH]ncc2c1,i,nt,i,i,?
Cc1ccc(CNC(=O)[C@]2(C(F)(F)F)C[C@H](CCc3ccccc3)CCCO2)o1,nt,nt,i,i,nt
COCCNC(=O)C(c1ccco1)N(C(=O)Cn1nnc2ccccc21)c1cc(C)ccc1C (stereo unspecified),nt,i,i,i,nt
COc1ccccc1NC(=O)C1CCCN(S(=O)(=O)c2cccc3nsnc23)C1 (stereo unspecified),nt,i,i,i,3.3µM
CCC(C)Nc1nc(CN2CCOCC2)nc2sc3c(c12)CCC3 (stereo unspecified),nt,i,i,i,9.3µM
CN(CC1CCCO1)S(=O)(=O)c1ccc(C(=O)Nc2nc3cc4c(cc3s2)OCO4)cc1 (stereo unspecified),?,i,i,i,?
Cc1ccc(C2CC(c3cccs3)=NN2C(=O)c2ccc(Br)o2)cc1 (stereo unspecified),nt,i,i,i,i
Cc1cccc(N2CCN(CC(=O)Nc3nccs3)CC2)c1C,nt,i,i,i,?
O=C(O)c1cc(NN=Nc2cccc([N+](=O)[O-])c2)cc([N+](=O)[O-])c1,i,i,i,i,i
O=C(Nc1ccc(Cl)cn1)C1COc2ccccc2O1 (stereo unspecified),?,i,28.8,51.0,i
O=C(NCC1CCCO1)C(c1cccs1)N(Cc1ccccc1Cl)C(=O)c1ccc(-c2ccccc2)[nH]1 (stereo unspecified),5.2µM,i,i,i,i
C=CCOc1c(Cl)cc(C2NC(=O)NC(C)=C2C(=O)OC)cc1Cl (stereo unspecified),9.3µM,i,i,i,nt
COc1ccc(C2C(C(=O)Nc3cccnc3)=C(C)Nc3nc(-c4cccs4)nn32)cc1 (stereo unspecified),12µM,i,i,i,?
COc1ccc(OC)c(CN2CCN(Cc3cc(=O)oc4cc(O)ccc34)CC2)c1,3.7µM,i,i,i,2.6µM
Cc1cc2nc(N)sc2cc1C,i,i,41,49,i
SMILES,Pf growth 48h,NS1 inh,CHX counter,Shiga inhibitor,Pf growth 96h
Cc1ccc(OCc2ccc([N+](=O)[O-])cc2)c([N+](=O)[O-])n1,i,i,i,i,i
O=C1OC(c2cccs2)=N/C1=C\c1ccc(-c2cccc(Cl)c2)o1,i,i,i,i,i
CC(C)(C)OC(=O)NNC(=O)c1ccc(Cl)cc1,i,i,13,i,i
CC(=O)c1c(C)[nH]c(C(=O)Nc2cccc(S(=O)(=O)N3CCOCC3)c2)c1C,i,i,i,i,i
CCOC(=O)NC(=O)CN1C(=O)NC(C)(c2ccccc2)C1=O (stereo unspecified),i,i,i,i,1.85µM
Cc1nc2ccc(C(=O)OCc3nnc(-c4ccc(Br)cc4)o3)cc2nc1C,i,i,i,i,i
COc1ccc(/C=C\C(=O)CC(O)(c2ccccc2)C(F)(F)F)cc1 (stereo unspecified),nt,i,i,i,?
CCOC(=O)c1cc(CC)sc1NC(=O)COC(=O)c1cc[n+]([O-])cc1,i,i,i,i,i
CCOc1ccc(OCC)c(NC(=O)CN2CCN(CC)CC2)c1,i,i,i,i,i
COc1ccc(-n2nc3cc(C)c(NC(C)=O)cc3n2)cc1,i,i,32,140,i
O=C(C1CCCN(S(=O)(=O)c2cccc3cccnc23)C1)N1CCN(c2ccccc2F)CC1 (stereo unspecified),nt,i,i,i,14.7µM
O=C1CC(c2ccc(O)cc2)Oc2cc(O)cc(O)c21 (stereo unspecified),i,i,14,i,i
Cc1nn(CC(=O)NNC(=O)c2ccc(Br)cc2)c(C)c1[N+](=O)[O-],?,nt,nt,nt,i
O=C(NCCC(=O)N1CCOCCOCCOCCOCC1)OCc1ccccc1,i,i,i,i,i
